# esBAF inh = inhibitors of esBAF chromatin remodeling in mouse ES cells | Bmi1-luciferase knock-in reporter, 24 h; 100% = twice the neutral-well signal | reporter increase, % at 12.5 µM | 350,000 tested, 2% active; in the data active = activation above about 40%; inconclusive = no clear call, values can overlap the other calls;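 also: 0% = median of the plate's neutral control wells and 100% = double that signal; a rise in the Bmi1 reporter signal indicates esBAF inhibition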
# HSF1 activator = increases HSF-1 driven luciferase reporter signal; NIH3T3-HGL HSF-1 luciferase reporter, MG132, 8 h; 100% = twice DMSO control signal; activation, % at 9 µM; 300,000 tested, 1.7% active; AID 504408;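 active = mean replicate activation of at least 50% with a set share of replicates each reaching 50%; inconclusive = only one of those two conditions met; inactive = mean below 50% and too few replicates reaching it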;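 also: 0% = median of the neutral control wells and 100% = twice that signal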
# HSF1 inh = HSF1 inhibition | NIH3T3-HGL HSE-luciferase, MG132-induced, luminescence 8 h; active compounds read low | activity change, negative = inhibition, % at 7.5 µM (by protocol) | 300,000 tested, 0.77% active;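 active = more than half of replicate wells show activity change below -50%, luminescence cut by over half; inconclusive = some wells, but at most half, below -50%; inactive = no replicate well below -50%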;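 also: luciferase reports HSF-1 transcriptional activity via heat shock element; 0% = median of DMSO wells and -100% = zero luminescence signal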
# Wnt act = Wnt/beta-catenin pathway activation; AID 743398; Wnt/beta-catenin reporter cell assay, activator, plate reader; activation, % at 9.35 µM; 300,000 tested, 1.2% active; in the data active = activation above about 30%, passing the limit was not always enough; inconclusive = no clear call, values can overlap the other calls;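 also: 0% = neutral control wells and 100% = positive control wells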
# MITF TRPM1 HTS = activators of MITF-driven TRPM1 promoter activity in SK-MEL-5 cells | AID 588334 | 300,000 tested, 0.75% active | activation, % at 12.5 µM | SK-MEL-5 TRPM1-promoter luciferase, 24 h; % of positive control, neutral wells = 0;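 active = mean activation of at least 80% with every replicate also reaching 80%; inconclusive = mean reaches 80% but some replicate falls short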;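 also: 0% = neutral control wells and 100% = parthenolide positive control wells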
# Starred values were filed as active, the others as inactive; ? = inconclusive; . = no result given; ! = not confirmed by another sample. In the library only some 3.9% were active in any assay of this set; here they are far more common.
SMILES,esBAF inh,HSF1 activator,HSF1 inh,Wnt act,MITF TRPM1 HTS
C/C(N)=C(/C#N)C(=O)CSc1nnc(Nc2ccccc2C)s1,.,70.9*,38.4,.,3.4
Brc1ccc(-c2noc(CCc3ccccc3)n2)o1,50.0*,?,38.8,13.7,38.2
N#C/C(C(=O)NCc1ccccc1)=C1/N=C(NC(=O)c2ccco2)c2ccccc21,47.2*,?,17.0,-3.6,37.7
CN1CCN(C(=O)C[C@H]2CC[C@@H]3[C@@H](COc4ccc(NC(=O)c5cscn5)cc4C(=O)N3C)O2)CC1,1.1,.,.,.,.
Nc1ccc2oc(-c3ccccn3)nc2c1,30.4,0.7,3.5,44.0*,47.5
O=C(Nc1nc(=O)c2ccccc2s1)c1ccc(F)cc1,50.6*,-15.7,-12.0,-2.3,62.4
O=[N+]([O-])c1ccc2oc(-c3ccccc3)nc2c1,.,28.4,15.1,-1.8,50.2
CN1C2CCC1/C(=C\c1ccccc1F)C(=O)/C2=C/c1ccccc1F,-6.9,106.0*,75.0,-1.6,-7.2
C[C@@H]1CCCCO[C@H](CN(C)C(=O)c2ccccc2)[C@H](C)CN([C@H](C)CO)C(=O)c2cc(NC(=O)C3CCCCC3)ccc2O1,-5.1,.,.,.,.
COc1ccc(NC(=O)COC(=O)/C=C/C(=O)OCC(=O)Nc2ccc(OC)c(Cl)c2)cc1Cl,.,138.2*,97.4,-12.5,9.9
COc1ccc(C(=O)Nc2ccc3[nH]ncc3c2)cc1,-14.6,38.1,8.3,0.4,.
COc1ccc(OC)c(S(=O)(=O)N/N=C\c2ccc3c(c2)OCO3)c1,47.0*,9.7,-5.2,11.0,42.9
c1ccc2c(c1)OCC(c1csc3ncnc(N4CCOCC4)c13)O2 (centres undefined),.,-65.5,-56.6*,0.1,-14.2
COc1ccc(NC(=O)N(C)C[C@@H]2OCCCC[C@@H](C)Oc3ccc(NC(=O)NC4CCCCC4)cc3C(=O)N([C@@H](C)CO)C[C@H]2C)cc1,-3.8,.,.,.,.
Cc1[nH]c2ccccc2c1C(=O)CSC(=S)N1CCCCC1,.,54.4*,36.4,21.1,77.0
Cc1ccc(-c2cnc3c(c2)C(=O)N([C@H](C)CO)C[C@H](C)[C@@H](CN(C)C(=O)c2cccnc2)O3)cc1,0.3,.,.,.,.
O=C(Nc1ccc(Cl)cn1)Nc1ccccc1Cl,35.4*,28.1,5.4,17.0,-7.8
CC(=O)Nc1ccc(NC(=O)c2c(C)nn(Cc3ccccc3)c2Cl)cc1,5.3,26.2,-1.8,-0.9,-1.2
CC(=O)N/N=C(\C)c1ccc2c(c1)OCCO2,.,8.2,-3.0,-0.1,-4.4
COc1ccc(/C=C2\CCc3ccccc3C2=O)cc1OC,39.8,67.7*,30.1,.,29.3
COc1ccccc1C(=O)NCc1ccc(-c2nc3ccccc3s2)cc1,.,-52.8,-59.3*,-1.5,-6.7
Cc1noc(C)c1NC(=O)N(C)C[C@H]1Oc2ccc(NS(C)(=O)=O)cc2C(=O)N([C@@H](C)CO)C[C@H]1C,1.2,.,.,.,.
O=C(Nc1ccc2ccccc2n1)c1ccccc1Br,51.7*,70.9*,34.0,35.1*,26.0
Cn1nc(C(=O)NC2CCCC2)c2ccccc2c1=O,-3.1,.,.,0.8,-1.4
COCCNC(=O)C[C@H]1CC[C@@H]2[C@H](COc3ccc(NC(=O)Cc4ccccc4)cc3C(=O)N2C)O1,-1.5,.,.,.,.
SMILES,esBAF inh,HSF1 activator,HSF1 inh,Wnt act,MITF TRPM1 HTS
CNC[C@@H]1Oc2ccc(NC(=O)C3CCCCC3)cc2CC(=O)N([C@@H](C)CO)C[C@@H]1C,-0.4,.,.,.,.
COc1cc(C(c2c(C)[nH][nH]c2=O)c2c(C)[nH][nH]c2=O)cc(Br)c1OC,0.3,16.3,16.2,-0.3,-3.3
COc1cccc(N(C(=O)CCl)C(C(=O)NCCc2ccccc2)c2cccs2)c1 (centres undefined),14.9,-92.7,-92.3*,-2.9,-88.8
O=C(Nc1nc2ccccc2s1)c1c(F)cccc1Cl,51.9*,22.3,9.4,6.5,43.4
COc1ccc(NC(=O)N(C)C[C@H]2OCCCC[C@H](C)Oc3ccc(NC(=O)Nc4c(C)noc4C)cc3C(=O)N([C@@H](C)CO)C[C@@H]2C)cc1,-2.4,.,.,.,.
CCc1ccc(CN(C)C(=O)c2cc(S(=O)(=O)N3CCOCC3)ccc2N2CCCC2)cc1,-3.3,5.9,8.3,-1.9,10.5
O=S(=O)(c1cc(Cl)ccc1Cl)N1CCC2(CC1)OCCO2,-1.0,-77.8,-71.6*,-1.9,-10.2
Cn1cc([N+](=O)[O-])c(C(=O)Nc2ccc(C3CCCCC3)cc2)n1,.,74.7*,94.0,46.0*,-4.9
CCc1ccc(C2=NN(C(C)=O)C(c3ccco3)C2)cc1 (centres undefined),.,73.9*,33.2,12.0,78.5
C[C@H](CO)N1C[C@H](C)[C@H](CN(C)S(=O)(=O)c2ccc(F)cc2)Oc2ncc(-c3cccc(C(F)(F)F)c3)cc2C1=O,-1.9,.,.,.,.
Cc1ccc(/C=N/Nc2nncn2N)cc1,-5.7,74.4*,37.5,0.4,-9.6
Cc1noc(C)c1NC(=O)N(C)C[C@@H]1OCCCC[C@H](C)Oc2ccc(NC(=O)Nc3ccc(F)cc3)cc2C(=O)N([C@@H](C)CO)C[C@@H]1C,-6.3,.,.,.,.
